The campaign covered roughly 290,000 compounds. About 3,200 (1.1%) were called active. For the sample, actives were picked, then their nearest neighbours and some compounds at random. A number with no mark means an inactive call. Rule as the data show it: active = inhibition above about 60%; inactive = the rest.

Sequence of Phosphoethanolamine/phosphocholine phosphatase (Homo sapiens) (Q8TCT1 whole entry, looked up): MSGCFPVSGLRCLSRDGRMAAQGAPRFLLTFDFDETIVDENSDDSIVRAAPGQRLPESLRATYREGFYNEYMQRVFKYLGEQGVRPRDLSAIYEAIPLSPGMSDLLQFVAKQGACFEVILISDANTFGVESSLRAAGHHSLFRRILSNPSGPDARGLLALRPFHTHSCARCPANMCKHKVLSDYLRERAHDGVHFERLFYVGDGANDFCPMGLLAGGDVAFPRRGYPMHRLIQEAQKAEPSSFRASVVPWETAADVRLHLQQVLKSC

The assay addresses Phosphoethanolamine/phosphocholine phosphatase (Homo sapiens) (UniProt Q8TCT1). Put plainly: PubChem AID 1565. The settings on record: recombinant PHOSPHO1, absorbance phosphatase assay; at 13.3 µM; active compounds read high.
The term inhibition denotes the change of the read-out against control, counted positive when it falls. Turning to `Cc1ccc(-n2c(-c3ccc(Cl)cc3)n[nH]c2=S)cc1`, the inhibition is -46.5%.
In the case of `O=C(CSc1nnc(-c2cccs2)n1Cc1ccco1)c1ccc2c(c1)OCO2`, the inhibition was -69.6%.
Turning to `Fc1ccc(/C=N/n2c(COc3ccccc3)n[nH]c2=S)cc1`, the inhibition is 5.5%.
For the molecule `CCCCNC(=O)CSc1nc2ccc(NC(=O)CSc3nnc(COc4ccccc4C)n3C)cc2s1`, the inhibition was 74.2% (active).
For `Cc1ccc(S(=O)(=O)N2CCN=C2SCc2c(F)cccc2Cl)cc1`, the inhibition is 22.6%.
Turning to `O=C(N/N=C\c1cccnc1)c1cc(-c2ccccc2)nc2c(Cl)cccc12`, the inhibition was 9%.
Turning to `Cc1cccc(-n2c(N)c(C(=O)N3CCN(C)CC3)sc2=S)c1`, the inhibition is 83.6% (active).
Consider `CC(C)(C)c1ccc(SCCc2ccncc2)cc1`, for which the inhibition was 13.8%.
Take `O=C(CCN1C(=O)[C@@H]2Cc3ccccc3CN2C1=O)NCCc1ccccc1`: the inhibition is 38.2%.
Turning to `O=C(c1cccc(-n2cccc2)c1)N1CCN(S(=O)(=O)c2ccc(F)cc2)CC1`, the inhibition is -102%.
The result for `C=CCn1c(-c2ccccc2OCC)n[nH]c1=S` reads -30.9%; that for `COc1cc(NC(=O)C2CC(c3ccccc3O)=NO2)c(OC)cc1Cl` (stereo unspecified), 24.3%; that for `Oc1c(C(c2ccco2)N2CCC3(CC2)OCCO3)sc2ncnn12` (stereo unspecified), 95.9% (active).
As for `O=C(c1cc2ccccc2s1)N1CCN(c2ccccn2)CC1`, the inhibition is 42.8%.
For the molecule `CCC(C(=O)OC)n1cnc2c(oc3ccccc32)c1=O` (stereo unspecified), the inhibition was 1%.
As for `CCOc1ccc(C(C(=O)NCCOC)N(CCOC)C(=O)CCC(=O)Nc2ccccn2)cc1` (stereo unspecified), the inhibition is 1.5%.
Consider `CC(C)c1ccc(S(=O)(=O)N2CCN(C(=O)c3ccc(N4CCCC4)c([N+](=O)[O-])c3)CC2)cc1`, for which the inhibition was 14.7%.
As for `COc1cc2[nH]c(=S)n(CCN3CCCCC3C)c(=O)c2cc1OC` (stereo unspecified), the inhibition was 24.2%.
With `C=CCn1c(CNS(=O)(=O)c2ccc(Br)cc2)nnc1SC`, the inhibition is 38.1%.
As for `Cc1cccc(C)c1NC(=O)C(Cl)C(=O)c1ccccc1` (stereo unspecified), the inhibition is 20%.
For the molecule `CCOC(=O)CSc1nnc(-c2ccco2)n1C`, the inhibition is -19.7%.
With `COc1cc(OC)c(C2=NOC(C(=O)Nc3c(C)n(C)n(-c4ccccc4)c3=O)C2)cc1Cl` (stereo unspecified), the inhibition was 64.2% (active).
In the case of `CC1(C)NC(=O)N(CC(=O)Nc2cc(C(F)(F)F)cc(C(F)(F)F)c2)C1=O`, the inhibition was 24%.
As to `Cc1cccc(NS(=O)(=O)c2ccc(-c3cnc(C4CC4)o3)cc2)c1`, the inhibition is 36.8%.
For `CC1CCCCC1NC(=O)/C(C#N)=C/C=C/c1ccccc1[N+](=O)[O-]` (stereo unspecified), the inhibition was -11.2%.
The result for `Cc1ccc(-n2c(Cc3cccs3)nnc2SCC(=O)OC(C)C)cc1` reads 4.6%; that for `O=C(Nc1cccc(F)c1)N1C2CCC1CC(O)(c1cccnc1)C2` (stereo unspecified), 61.5% (active).
`Cc1nn(C(C)C(=O)NCCC2=CCCCC2)c(=O)c2nn(-c3ccccc3)c(C)c12` (stereo unspecified): the inhibition is 54.1%.
On to `Cc1ccc(NC(=O)CN2C(=O)NC(C)(c3ccc(Cl)cc3)C2=O)c(Br)c1` (stereo unspecified), for which the inhibition was 27.9%.
For the molecule `O=S1(=O)CCOC[C@H](CC2CCCCC2)N1Cc1ccc(F)cc1`, the inhibition is 4%.
Consider `CN(CCc1ccccn1)C(=O)c1ccc(OC2CCN(Cc3ccccn3)CC2)cc1`, for which the inhibition was 17%.
Take `CCOc1ccc(/C=C2\SC(=S)N(NC(=O)c3ccncc3)C2=O)cc1OC`: the inhibition is 23.7%.
Regarding `O=C(OCCN1C(=O)c2ccccc2C1=O)Oc1ccccc1`, the inhibition is 22.3%.
The result for `CCc1cccc(C)c1NS(=O)(=O)c1cc(Br)cnc1N` reads 35.5%.
On to `CCCCn1c(SCC(=O)N2CCC(C(=O)OCC)CC2)nc2cc(S(N)(=O)=O)ccc21`, for which the inhibition is 1.5%.
Regarding `N#CCSc1nc2ccc(N3CCOCC3)cc2c(=O)n1CCc1ccccc1`, the inhibition was 81.7% (active).
With `CCc1ccc(NC(=O)C(=O)NNC(=O)c2cccs2)cc1`, the inhibition is 44.9%.
The figure for `CCOC(=O)c1cc(S(=O)(=O)NCCc2ccc(OC)c(OC)c2)cn1C` is 69.7% (active); for `S=c1[nH]ccn1-c1ccc(Cl)cc1` it is -13%.
For `Cc1nnc(SCC(=O)NNC(=O)c2ccc(Cl)cc2)n1CC1CCCO1` (stereo unspecified), the inhibition is 14.8%.
For the molecule `O=C1NC(c2ccncc2)Nc2sc3c(c21)CCCC3` (stereo unspecified), the inhibition is 97.6% (active).
The result for `CCCC(C)NC(=O)C1CCN(C(=O)C2CC(=O)N(c3ccc(C)cc3)C2)CC1` (stereo unspecified) reads 14.2%; that for `O=C(c1cccc(F)c1)N1CCC(O)(c2cccnc2)CC1`, 36.6%; that for `COC(=O)c1cc(C(=O)NC(C)C2CC3CCC2C3)cc([N+](=O)[O-])c1` (stereo unspecified), 26.5%.
Consider `Cc1ccc2c(CSc3nncs3)cc(=O)oc2c1`, for which the inhibition is 76.1% (active).
Take `CCc1ccc(-c2nc(SCC(=O)NC3CCCC3)n[nH]2)cc1`: the inhibition is 19.2%.
In the case of `CCCOC1CCCN(Cc2cn(C)nc2-c2ccccc2F)C1` (stereo unspecified), the inhibition is 60.1% (active).
On to `O=C1CC(N2CCN(c3ccc(F)cc3)CC2)C(=O)N1c1ccccc1` (stereo unspecified), for which the inhibition is -16.5%.
The result for `O=C(C1CC1)N1N=C2CCCCC2C1(O)C(F)(F)F` (stereo unspecified) reads 60.9% (active); that for `COc1ccc(-n2c(-c3ccc(OC)c(OC)c3)n[nH]c2=S)cc1`, -135%; that for `Cc1cc(Cl)c2oc(C(=O)N(C)C(C)c3ccccn3)c(C)c2c1` (stereo unspecified), 18.5%.
Take `S=c1[nH]nc(-c2cccs2)n1/N=C/c1cn(-c2ccccc2)nc1-c1ccc(Cl)cc1`: the inhibition is -132%.
The figure for `COc1ccc(CNC(=O)COc2cccnc2[N+](=O)[O-])cc1` is 39.9%.
In the case of `Cc1nnc(SCC(=O)N2CCN(c3ccccc3)CC2)n1-c1ccccc1`, the inhibition was 68.4% (active).
For the molecule `O=C(NC(c1ccccc1)c1ccccc1)N1CCN(CCO)CC1`, the inhibition was -22.1%.
Take `O=C(Cc1ccccc1)NNS(=O)(=O)c1ccc([N+](=O)[O-])cc1`: the inhibition was 6.7%.
For `Cc1cc(N2CCN(S(=O)(=O)c3ccc(C)c(C)c3)CC2)c2ccccc2n1`, the inhibition is -5.3%.
The result for `N#Cc1ccc(S(=O)(=O)NCC(=O)OCC(=O)NCCc2ccccc2)cc1` reads 28.7%.
For `COc1ccccc1C(=O)N1C(CC(=O)Nc2ccccc2C)C(=O)NC2CCCCC21` (stereo unspecified), the inhibition is 17.1%.
Consider `CC(=O)c1cc(C#N)c(N2CCCCC2)nc1C`, for which the inhibition is 1.5%.
Consider `CC(=O)c1cc(C#N)c(SCC(=O)Nc2nccs2)nc1C`, for which the inhibition was 28.8%.
Regarding `CC(=O)Nc1ccc(NC(=O)C2CCCN2S(=O)(=O)c2cccc(C(F)(F)F)c2)cc1` (stereo unspecified), the inhibition was 24%.
On to `NC(=O)c1c(NC(=O)CSc2nnc(-c3ccco3)n2N)sc2c1CCCC2`, for which the inhibition is 103% (active).
In the case of `Cc1cc(=O)n2nc(N3CCCC(C(=O)NCc4ccc(Cl)cc4)C3)sc2n1` (stereo unspecified), the inhibition was 27.6%.
As to `Cc1cccc(NC(=O)c2cccc(C(=O)Nc3cccc(C)c3C)n2)c1C`, the inhibition was 14.9%.
The figure for `COc1cccc(NC(C)=[N+](C)CCNS(=O)(=O)c2ccc(Cl)cc2)c1` is -9%; for `COc1ccccc1C(=O)OCC(=O)NCCNC(=O)COC(=O)c1ccccc1OC` it is 70.6% (active).
For the molecule `CCCc1c(C(=O)Nc2ccc(F)cc2)cnn1-c1ccccc1`, the inhibition was 41.2%.
Turning to `Cc1ccc(NC(=S)N/N=C2/CCCc3c(C)cc(C)cc32)cc1`, the inhibition was 85.8% (active).
The figure for `O=C(NCc1ccc(Cl)cc1)NCc1ccc(Cl)cc1` is 42.1%.
Regarding `COc1ccc(C(=O)NCCn2nc(C)cc2C)cc1OC1CCN(C(C)=O)CC1`, the inhibition was 19.2%.
Consider `COc1ccc(/C=N/NC(=O)C2CC2)c(OC)c1OC`, for which the inhibition is 21.2%.
Regarding `Cc1ccc(OCC(=O)N/N=C\c2ccco2)c(C)c1`, the inhibition is 61.1% (active).
With `O=C(CCN1C(=O)C2C3CCC(C3)C2C1=O)Nc1ccc(Cl)cc1Cl` (stereo unspecified), the inhibition is 26.6%.
Regarding `COc1ccc(CCNS(=O)(=O)c2ccc(F)cc2)cc1OC`, the inhibition was -6.8%.
As to `CCOC(=O)CNC(=O)CSc1nnc(COc2ccc(Cl)cc2)n1CC`, the inhibition is 95.8% (active).
In the case of `COc1cccc(CNC(=O)Cn2c(=O)oc3cc(S(=O)(=O)N4CCCCC4)ccc32)c1`, the inhibition is 22.6%.
As for `NC(=O)C(Cc1ccccc1)NC(=O)C12CC3CC(CC(C3)C1)C2` (stereo unspecified), the inhibition was 24.1%.
For `Cc1ccc(NC(=O)CCC(=O)N/N=C/c2ccco2)c(C)c1`, the inhibition is -4.9%.
On to `CCCCNC(=O)CSc1nc2ccc(NC(=O)CSc3nnc(N)s3)cc2s1`, for which the inhibition is -25.6%.
For `O=C(CN1CCN(C(=O)C2CCCO2)CC1)Nc1c(Cl)cccc1Cl` (stereo unspecified), the inhibition is 26.3%.

The values above are taken from PubChem BioAssay AID1565 (Sanford-Burnham Center for Chemical Genomics, 2009).
